# Results reported in PubChem BioAssay (NCI).
# This is part of a sample that, as a whole, favours compounds with a hit. Of some 79,000 tested, about 15% had one in any assay. Values without a mark were called inactive. The source made the active and inactive calls. Cut-off read from the data, not from the text of the source: active = growth inhibition above about 70%; inactive = the rest.
# How the values were obtained:
# [1] = NCI Yeast Anticancer Drug Screen. Data for the rad52 strain (AID 147);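 note: 0% = growth of vehicle-treated control cultures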; details: S. cerevisiae rad52 mutant growth inhibition, stronger effect = higher value
# Procedure, shortened: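 DNA repair-defective yeast; compound exposure; growth scored against vehicle controls.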
# [2] = NCI Yeast Anticancer Drug Screen. Data for the wt1 strain (AID 149);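 note: 0% = growth of vehicle-treated wt1 cultures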; details: S. cerevisiae wt1 strain (SPY 50644) growth inhibition, stronger effect = higher value
# Procedure, shortened: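 wt1 strain grown with compound or vehicle; inhibition taken from the growth difference.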
# [3] = NCI Yeast Anticancer Drug Screen. Data for the rad50EPP+ strain (AID 151);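 note: 0% = growth of vehicle-treated control cultures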; details: S. cerevisiae rad50 mutant strain, stronger effect = higher value
# Procedure, shortened: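 rad50EPP+ yeast treated with test compounds. Readout: growth vs vehicle control.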
# [4] = NCI Yeast Anticancer Drug Screen. Data for the mgt1 strain (AID 153); details: S. cerevisiae mgt1 mutant growth inhibition, stronger effect = higher value
# Procedure, shortened: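 Growth inhibition relative to vehicle controls was scored for the mgt1 yeast strain after compound exposure.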
# [5] = NCI Yeast Anticancer Drug Screen. Data for the rad50 strain (AID 155);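 note: 0% = growth of vehicle-only cultures of the same strain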; details: S. cerevisiae rad50 strain growth inhibition, stronger effect = higher value
# Procedure, shortened: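 DNA repair mutant yeast, compound exposure, growth read-out; inhibition is taken relative to vehicle.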
# [6] = NCI Yeast Anticancer Drug Screen. Data for the mec2-1 strain (AID 157); details: S. cerevisiae mec2-1 strain, stronger effect = higher value
# Procedure, shortened: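 Growth inhibition is read against vehicle-treated controls after compound exposure of the mec2-1 yeast strain, which is defective in DNA damage repair or cell cycle control.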
# [7] = NCI Yeast Anticancer Drug Screen. Data for the rad14 strain (AID 159);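 note: 0% = growth of vehicle-treated control cultures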; details: S. cerevisiae rad14 strain growth inhibition, stronger effect = higher value
# Procedure, shortened: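 DNA repair-defective yeast, compound-exposed; % growth inhibition derived by comparison with vehicle-treated controls.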
# [8] = NCI Yeast Anticancer Drug Screen. Data for the sgs1 mgt1 strain (AID 161);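 note: 0% = growth of cultures given vehicle only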; details: S. cerevisiae sgs1 mgt1 strain, stronger effect = higher value
# Procedure, shortened: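 Compounds are added to genetically altered yeast, and growth is compared with cultures given vehicle alone to give percent inhibition.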
# [9] = NCI Yeast Anticancer Drug Screen. Data for the cln2 rad14 strain (AID 165);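 note: 0% = growth equal to vehicle treated cultures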; details: S. cerevisiae cln2 rad14 strain, stronger effect = higher value
# Procedure, shortened: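 Growth inhibition, relative to vehicle-treated controls, is the read-out. The test organism is a yeast strain with defined genetic alterations, cln2 rad14.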
# [10] = NCI Yeast Anticancer Drug Screen. Data for the bub3 strain (AID 167); details: S. cerevisiae bub3 mutant strain, stronger effect = higher value
# Procedure, shortened: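 In this screen, a yeast mutant lacking normal mitotic checkpoint function is challenged with compound. Relative growth versus vehicle gives the inhibition value.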
# [11] = NCI Yeast Anticancer Drug Screen. Data for the wt2 strain (AID 169);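 note: 0% = growth of vehicle-treated yeast cultures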; details: S. cerevisiae wt2 strain growth inhibition, stronger effect = higher value
# Procedure, shortened: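 Compound exposure of yeast; growth compared with vehicle controls; inhibition reported.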
# [12] = NCI Yeast Anticancer Drug Screen. Data for the mlh1 strain (AID 171);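 note: 0% = growth of vehicle-treated control cultures of the same strain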; details: S. cerevisiae mlh1 strain growth inhibition, stronger effect = higher value
# Procedure, shortened: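 Compounds are applied to a genetically altered yeast strain, and its growth is compared with that of vehicle-treated cultures to give percent inhibition.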
# [13] = NCI Yeast Anticancer Drug Screen. Data for the sgs1 strain (AID 173);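 note: 0% = growth of vehicle-only control cultures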; details: S. cerevisiae sgs1 mutant, stronger effect = higher value
# Procedure, shortened: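 Compounds applied to genetically altered yeast; growth compared with vehicle-treated cultures to give % inhibition.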
# [14] = NCI Yeast Anticancer Drug Screen. Data for the mlh1 rad18 strain (AID 175); details: S. cerevisiae mlh1 rad18 strain growth inhibition, stronger effect = higher value
# Procedure, shortened: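 Cells of a genetically altered yeast strain, deficient in DNA damage repair, were treated with compound. Their growth was then compared with that of vehicle-treated cultures to give inhibition.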
# [15] = NCI Yeast Anticancer Drug Screen. Data for the CLN2oe strain (AID 163);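 note: 0% = growth of vehicle-only control cultures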; details: S. cerevisiae CLN2oe strain, stronger effect = higher value
# Procedure, shortened: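 Compound-treated yeast; growth vs vehicle ctrl = % inhibition. Genetically altered strain (cell-cycle control).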
# [16] = NCI Yeast Anticancer Drug Screen. Data for the rad18 strain (AID 177); details: S. cerevisiae rad18 mutant growth inhibition, stronger effect = higher value
# Procedure, shortened: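 Compounds are applied to a repair-deficient yeast strain, and growth is compared with that of vehicle-treated cultures to give percent inhibition.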
# [17] = at 5.0 µM (retest, dose inferred, filed as 0.5)
# [18] = at 50.0 µM (retest, dose inferred, filed as 5.0)
smiles,measurement,setting,value
Cc1ccc(I)cc1N=C=S,growth inhibition,[1]; at 1.2 µM,-5%
same,growth inhibition,[1]; at 3.7 µM,6%
same,growth inhibition,[1]; at 11.0 µM,22%
same,growth inhibition,[1]; at 33.0 µM,82% (active)
same,growth inhibition,[1]; at 100.0 µM,99% (active)
same,growth inhibition,[2]; at 1.2 µM,-12%
same,growth inhibition,[2]; at 3.7 µM,-14%
same,growth inhibition,[2]; at 11.0 µM,-9%
same,growth inhibition,[2]; at 33.0 µM,74% (active)
same,growth inhibition,[2]; at 100.0 µM,99% (active)
same,growth inhibition,[3]; at 1.2 µM,15%
same,growth inhibition,[3]; at 3.7 µM,36%
same,growth inhibition,[3]; at 11.0 µM,63%
same,growth inhibition,[3]; at 33.0 µM,96% (active)
same,growth inhibition,[3]; at 100.0 µM,99% (active)
same,growth inhibition,[4]; at 1.2 µM,31%
same,growth inhibition,[4]; at 3.7 µM,44%
same,growth inhibition,[4]; at 11.0 µM,53%
same,growth inhibition,[4]; at 33.0 µM,96% (active)
same,growth inhibition,[4]; at 100.0 µM,99% (active)
same,growth inhibition,[5]; at 1.2 µM,8%
same,growth inhibition,[5]; at 3.7 µM,6%
same,growth inhibition,[5]; [17],32%
same,growth inhibition,[5]; at 11.0 µM,25%
same,growth inhibition,[5]; at 33.0 µM,94% (active)
same,growth inhibition,[5]; [18],62%
same,growth inhibition,[5]; at 50.0 µM,79.1% (active)
same,growth inhibition,[5]; at 100.0 µM,99% (active)
same,growth inhibition,[6]; at 1.2 µM,-4%
same,growth inhibition,[6]; at 3.7 µM,8%
same,growth inhibition,[6]; [17],48%
same,growth inhibition,[6]; at 11.0 µM,8%
same,growth inhibition,[6]; at 33.0 µM,82% (active)
same,growth inhibition,[6]; [18],62%
same,growth inhibition,[6]; at 50.0 µM,56.9%
same,growth inhibition,[6]; at 100.0 µM,99% (active)
same,growth inhibition,[7]; at 1.2 µM,-11%
same,growth inhibition,[7]; at 3.7 µM,-10%
same,growth inhibition,[7]; at 11.0 µM,11%
same,growth inhibition,[7]; at 33.0 µM,94% (active)
same,growth inhibition,[7]; at 100.0 µM,99% (active)
same,growth inhibition,[8]; [17],0%
same,growth inhibition,[8]; [18],100% (active)
same,growth inhibition,[9]; [17],52%
same,growth inhibition,[9]; [18],100% (active)
same,growth inhibition,[10]; at 1.2 µM,7%
same,growth inhibition,[10]; at 3.7 µM,28%
same,growth inhibition,[10]; [17],7%
same,growth inhibition,[10]; at 11.0 µM,37%
same,growth inhibition,[10]; at 33.0 µM,96% (active)
same,growth inhibition,[10]; [18],100% (active)
same,growth inhibition,[10]; at 100.0 µM,99% (active)
same,growth inhibition,[11]; at 1.2 µM,-21%
same,growth inhibition,[11]; at 3.7 µM,-12%
same,growth inhibition,[11]; at 11.0 µM,4%
same,growth inhibition,[11]; at 33.0 µM,82% (active)
same,growth inhibition,[11]; at 100.0 µM,99% (active)
same,growth inhibition,[12]; at 1.2 µM,28%
same,growth inhibition,[12]; at 3.7 µM,28%
same,growth inhibition,[12]; at 11.0 µM,44%
same,growth inhibition,[12]; at 33.0 µM,93% (active)
same,growth inhibition,[12]; at 100.0 µM,99% (active)
same,growth inhibition,[13]; at 1.2 µM,6%
same,growth inhibition,[13]; at 3.7 µM,2%
same,growth inhibition,[13]; at 11.0 µM,18%
same,growth inhibition,[13]; at 33.0 µM,83% (active)
same,growth inhibition,[13]; at 100.0 µM,99% (active)
same,growth inhibition,[14]; [17],35%
same,growth inhibition,[14]; [18],50%
same,growth inhibition,[14]; at 50.0 µM,63.1%
CN(CC(=O)O)c1ccc(/C=C/c2ccnc3ccccc23)cc1,growth inhibition,[1]; at 1.2 µM,-3%
same,growth inhibition,[1]; at 3.7 µM,-5%
same,growth inhibition,[1]; at 11.0 µM,-2%
same,growth inhibition,[1]; at 33.0 µM,13%
same,growth inhibition,[1]; at 100.0 µM,41%
same,growth inhibition,[2]; at 1.2 µM,-2%
same,growth inhibition,[2]; at 3.7 µM,-3%
same,growth inhibition,[2]; at 11.0 µM,-4%
same,growth inhibition,[2]; at 33.0 µM,-8%
same,growth inhibition,[2]; at 100.0 µM,-6%
same,growth inhibition,[3]; at 1.2 µM,-9%
same,growth inhibition,[3]; at 3.7 µM,3%
same,growth inhibition,[3]; at 11.0 µM,8%
same,growth inhibition,[3]; at 33.0 µM,35%
same,growth inhibition,[3]; at 100.0 µM,83% (active)
same,growth inhibition,[4]; at 1.2 µM,0%
same,growth inhibition,[4]; at 3.7 µM,0%
same,growth inhibition,[4]; at 11.0 µM,-2%
same,growth inhibition,[4]; at 33.0 µM,-2%
same,growth inhibition,[4]; at 100.0 µM,39%
same,growth inhibition,[5]; at 1.2 µM,-1%
same,growth inhibition,[5]; at 3.7 µM,-1%
same,growth inhibition,[5]; [17],23%
same,growth inhibition,[5]; at 11.0 µM,2%
same,growth inhibition,[5]; at 33.0 µM,11%
same,growth inhibition,[5]; [18],24%
same,growth inhibition,[5]; at 50.0 µM,14.7%
same,growth inhibition,[5]; at 100.0 µM,31%
same,growth inhibition,[6]; at 1.2 µM,-5%
same,growth inhibition,[6]; at 3.7 µM,-4%
same,growth inhibition,[6]; [17],6%
same,growth inhibition,[6]; at 11.0 µM,-5%
same,growth inhibition,[6]; at 33.0 µM,-3%
same,growth inhibition,[6]; [18],12%
same,growth inhibition,[6]; at 50.0 µM,33.5%
same,growth inhibition,[6]; at 100.0 µM,16%
same,growth inhibition,[7]; at 1.2 µM,-3%
same,growth inhibition,[7]; at 3.7 µM,-5%
same,growth inhibition,[7]; at 11.0 µM,-2%
same,growth inhibition,[7]; at 33.0 µM,6%
same,growth inhibition,[7]; at 100.0 µM,32%
same,growth inhibition,[15]; at 1.2 µM,-3%
same,growth inhibition,[15]; at 3.7 µM,-4%
same,growth inhibition,[15]; at 11.0 µM,-9%
same,growth inhibition,[15]; at 33.0 µM,-15%
same,growth inhibition,[15]; at 100.0 µM,-12%
same,growth inhibition,[9]; [17],-2%
same,growth inhibition,[9]; [18],22%
same,growth inhibition,[9]; at 50.0 µM,-46.4%
same,growth inhibition,[10]; at 1.2 µM,-3%
same,growth inhibition,[10]; at 3.7 µM,-4%
same,growth inhibition,[10]; [17],6%
same,growth inhibition,[10]; at 11.0 µM,-5%
same,growth inhibition,[10]; at 33.0 µM,-8%
same,growth inhibition,[10]; [18],20%
same,growth inhibition,[10]; at 50.0 µM,51.9%
same,growth inhibition,[10]; at 100.0 µM,12%
same,growth inhibition,[11]; at 1.2 µM,-4%
same,growth inhibition,[11]; at 3.7 µM,-4%
same,growth inhibition,[11]; at 11.0 µM,-5%
same,growth inhibition,[11]; at 33.0 µM,-3%
same,growth inhibition,[11]; at 100.0 µM,37%
same,growth inhibition,[12]; at 1.2 µM,-1%
same,growth inhibition,[12]; at 3.7 µM,2%
same,growth inhibition,[12]; at 11.0 µM,3%
same,growth inhibition,[12]; at 33.0 µM,7%
same,growth inhibition,[12]; at 100.0 µM,41%
same,growth inhibition,[13]; at 1.2 µM,-2%
same,growth inhibition,[13]; at 3.7 µM,0%
same,growth inhibition,[13]; at 11.0 µM,4%
same,growth inhibition,[13]; at 33.0 µM,22%
same,growth inhibition,[13]; at 100.0 µM,65%
same,growth inhibition,[14]; [17],30%
same,growth inhibition,[14]; [18],88% (active)
same,growth inhibition,[14]; at 50.0 µM,50.4%
same,growth inhibition,[16]; at 1.2 µM,1%
same,growth inhibition,[16]; at 3.7 µM,5%
same,growth inhibition,[16]; at 11.0 µM,10%
same,growth inhibition,[16]; at 33.0 µM,78% (active)
same,growth inhibition,[16]; at 100.0 µM,91% (active)
